Compound activity from PubChem.
This is a sample that favours compounds with a hit; in the whole collection about 21% have one here.
CHX counter – counter-screen hit for Shiga toxin inhibitors, cycloheximide; max response, %; AID 2314; 300,000 tested, 12% active; cell reporter, cycloheximide protein synthesis inhibition counterscreen; in the data active = max response mostly above about 13%, no sharp cut-off; inactive = mostly below about 14%; note: read at 38.3 µM for the half of the compounds with a filed dose
HCV inh – HCV inhibition | Huh7.5.1 HCVcc-Cre infection, luciferase reporter, 44 h | Potency, µM (doses to about 41.8 µM), most hits filed as inhibitors | 340,000 tested, 3.4% active | AID 651820
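Cells seeded at 1,000/well and cultured 4 h, then compounds added followed by HCVcc-Cre virus (~0.5 moi). After 44 h further culture, luciferase substrate was added, plates held 15 min at room temperature, and luminescence read for 15 sec.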
HCMV antiviral – inhibitors of human cytomegalovirus. HFF cells, HCMV-luciferase reporter, 72 h; active compounds read low. activity change, negative = inhibition, % at 57.5 µM. 410,000 tested, 4.5% active. AID 1259415; in the data active = activity change below about -60%; inconclusive = no clear call, values can overlap the other calls; inactive = above about -39%
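Cell-based, HFFs, 1000 cells/well, 16 h 37C; cpds in DMSO + HCMV-luc, MOI 1 PFU/cell; 72 h 37C; OneGlo luminescence after 5 min RT; norm. to buffer vs Salinomycin 10uM.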
Pf growth 48h – P. falciparum growth inhibition at 48 hours (one generation) | P. falciparum luciferase growth in erythrocytes, 48 h | Potency, µM (series often up to 28.7 µM), actives largely listed as inhibitors | AID 504832 | 310,000 tested, 5.9% active
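In quantitative HTS format, infected erythrocytes bearing luciferase-reporter parasites were treated for a single generation at 37 C. Luminescence after adding detection reagent served as the growth measure.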
Pf growth 96h – inhibits malaria parasite growth, 96 h. AID 504834. Potency, µM (series often up to 28.7 µM), hits mostly inhibitors. P. falciparum luciferase reporter growth, 96 h. 320,000 tested, 6.9% active
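P. falciparum expressing integrated firefly luciferase, in erythrocytes at 2% hematocrit, 0.05% parasitemia, incubated with compounds 96 h at 37 C, 5% CO2. Growth inhibition read as loss of luminescence; two-generation exposure targets delayed-death apicoplast inhibitors.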
Shiga toxin inh – inhibitors of Shiga toxin in Vero cells; Vero cells, Shiga toxin protein synthesis inhibition reporter; inhibition, % at 38.7 µM; 290,000 tested, 9.2% active; AID 2315; in the data active = inhibition mostly above about 28%, no sharp cut-off; inactive = mostly below about 43%
Large screens that a line does not name were inactive. Unless noted, calls come from the whole dose curve; as a rule, active = well fitted inhibition curve with a large enough effect; inconclusive = small, poorly fitted or top-dose-only effect, or another doubt; inactive = no such curve, though single readings can be large or run the other way.

Cc1ccc(NC(=O)CSc2ncnc3ccccc23)cc1S(=O)(=O)N1CCCCC1	HCV inh inconclusive, Pf growth 48h inconclusive, Pf growth 96h inconclusive
COc1ccc(-c2nnn(CC(=O)N(Cc3ccccc3Cl)C(C(=O)NCC3CCCO3)c3ccco3)n2)cc1OC (stereo unspecified)	HCV inh inconclusive, Pf growth 48h 9.3µM
CCOC(=O)N1CCC(NC(=O)c2ccc3c(c2)N(Cc2ccc(C)cc2)CCS3)CC1	Pf growth 48h inconclusive, Pf growth 96h inconclusive
CC(C)(C)n1cnc2cc(NC(=O)c3ccc(Cl)cc3)ccc21	CHX counter 33, HCV inh inconclusive, Shiga toxin inh 92
CCOCCCn1c(C)nc2c[n+](CC(=O)c3ccc4ccccc4c3)cc(Br)c21	Pf growth 48h inconclusive, Pf growth 96h inconclusive
O=C(O)c1ccc(N/N=C/c2ccc3nccnc3c2)cc1	HCMV antiviral -78
COC(=O)C(CC(=O)c1ccc(Cl)cc1)c1ccccc1 (stereo unspecified)	HCMV antiviral -101 (no result: CHX counter, Pf growth 48h, Pf growth 96h, Shiga toxin inh)
C=CCSc1n[nH]c(-c2ccc(OC)cc2)n1	CHX counter 61, Shiga toxin inh 116 (no result: Pf growth 96h)
Cc1cccc(NC(=O)CCNS(=O)(=O)c2ccc(Cl)cc2)c1	none
O=C1CS/C(=N/N=C2C3CC4CC(C3)CC2C4)N1	HCMV antiviral inconclusive, Pf growth 96h 13.1µM
C=CCSc1n[nH]c(-c2ccccc2)n1	CHX counter 30, HCMV antiviral -89, Shiga toxin inh 51 (no result: Pf growth 48h)
O=C(O)CCC(=O)NCCn1c(-c2ccccc2)csc1=Nc1ccccc1	CHX counter 19, Pf growth 96h inconclusive
O=C(NCCc1cnccn1)C1CCC(=O)N(Cc2ccc(Cl)cc2)C1 (stereo unspecified)	none
Cc1ccccc1NS(=O)(=O)c1ccc(C(=O)N2CCN(c3ccccc3O)CC2)cc1	HCV inh inconclusive, Pf growth 48h 13µM, Pf growth 96h 5.2µM
COc1ccc(Nc2nc(N)nc(CSc3nc(C)cc(C)n3)n2)cc1	CHX counter 18, HCV inh inconclusive, Shiga toxin inh 49
COc1ccc(S(=O)(=O)N(C)c2ccc(C(=O)NCc3ccco3)cc2)cc1OC	none
O=C(CCCCCBr)N1CCC(CC2CC(c3ccc(Cl)cc3)=NO2)(C(=O)NCC2CCCCC2)CC1 (stereo unspecified)	Pf growth 48h inconclusive, Pf growth 96h 3.29µM
COc1ccc(C2CC(c3ccc4ccccc4c3)=NN2C(=O)CNC2CCCCC2)cc1 (stereo unspecified)	HCV inh inconclusive, Pf growth 48h inconclusive, Pf growth 96h inconclusive
COc1cc(/C=C\C(=O)Nc2cc(=O)n(C)c(=O)n2C)cc(OC)c1OC	HCV inh inconclusive, Pf growth 48h 5.22µM, Pf growth 96h inconclusive
Cc1cc(C)n(-c2nc(-n3nc(C)cc3C)c3c4c(sc3n2)COC(C)(C)C4)n1	Pf growth 48h inconclusive, Pf growth 96h 1µM (no result: HCV inh)
CC1CC(OC(=O)c2ccccc2)(c2ccccc2)C(C)CN1C (stereo unspecified)	Pf growth 48h 6.6µM, Pf growth 96h inconclusive
CC1(C(=O)Nc2nccs2)CCN1C(=O)CC(c1ccccc1)c1ccccc1 (stereo unspecified)	HCMV antiviral -102.0 (no result: CHX counter, HCV inh, Pf growth 48h, Pf growth 96h, Shiga toxin inh)
CCOc1ccccc1Nc1ccc2cc(S(=O)(=O)N3CCCCC3)ccc2n1	none (no result: CHX counter, HCV inh, Pf growth 48h, Pf growth 96h, Shiga toxin inh)
Cn1c(=O)c(=O)n(C)c2cc(S(=O)(=O)CCC(=O)Nc3ccc(F)cc3)ccc21	Pf growth 96h inconclusive
CC1(c2cccc3ccccc23)OC(=O)c2ccccc21 (stereo unspecified)	none (no result: CHX counter, Pf growth 48h, Pf growth 96h, Shiga toxin inh)
CN1CCC(=NNC(=O)CN(c2ccccc2)S(=O)(=O)c2ccccc2)CC1	none
Cc1ccc(CN(C(=O)COc2ccc(Br)cc2)c2ccccn2)o1	none (no result: CHX counter, HCV inh, Pf growth 48h, Pf growth 96h, Shiga toxin inh)
CCN(c1ccccc1)S(=O)(=O)c1ccc(Cl)c(C(=O)N(CC2CCCO2)C2CCS(=O)(=O)C2)c1 (stereo unspecified)	HCV inh inconclusive, HCMV antiviral inconclusive, Pf growth 48h 1.7µM, Pf growth 96h inconclusive
COc1cccc(CNC(=O)CCCn2ncn3c(cc4occc43)c2=O)c1	Pf growth 48h inconclusive, Pf growth 96h 4.7µM
CC1CCC(C(C)C)C(=O)C1 (stereo unspecified)	none (no result: CHX counter, HCV inh, HCMV antiviral, Shiga toxin inh)
O=C1/C(=C/c2cccc3ccccc23)CCCc2ccccc21	CHX counter 29, HCV inh inconclusive, Shiga toxin inh 51
O=[N+]([O-])c1ccc(N2CCN(S(=O)(=O)c3ccccc3)CC2)cc1NCCN1CCOCC1	HCV inh inconclusive, Pf growth 48h 13.1µM, Pf growth 96h 9.28µM
O=C(CC1NCCNC1=O)Nc1ccccc1F (stereo unspecified)	none (no result: CHX counter, HCV inh, Pf growth 48h, Pf growth 96h, Shiga toxin inh)
CC(C)C[C@H](NC(=O)[C@H](Cc1ccccc1)NC(=O)[C@@H]1CCCN1C(=O)[C@H](CC(=O)O)NC(=O)[C@@H]1CCC(=O)N1)C(=O)N[C@@H](CCCN=C(N)N)C(=O)N[C@@H](Cc1ccccc1)C(N)=O	none (no result: HCV inh, HCMV antiviral, Pf growth 48h, Pf growth 96h)
CCOC(=O)c1ccc(Oc2cc(C)nc(Cl)n2)cc1	none
CCOC(=O)c1cc(CC)sc1NC(=O)COc1ccccc1C	none (no result: CHX counter, HCV inh, Pf growth 48h, Pf growth 96h, Shiga toxin inh)
COc1ccc(-c2cc3nc(-c4ccccc4)cc(N4CCCC(O)C4)n3n2)cc1 (stereo unspecified)	HCV inh 6.31µM, Pf growth 48h 8.28µM
c1ccc(CSc2ccc(-c3ccc4c(c3)OCO4)nn2)cc1	CHX counter 27
Cc1cc(NC(=O)Nc2cc(Cl)ccc2C)no1	CHX counter 12, HCV inh inconclusive
CCc1ccc(NC(=O)Nc2nnc(N(C)C3CCCCC3)s2)cc1	none (no result: CHX counter, HCV inh, Pf growth 48h, Pf growth 96h, Shiga toxin inh)
COc1ccc(-c2nnc(NC(=O)C3CCCO3)s2)cc1 (stereo unspecified)	CHX counter 38, Shiga toxin inh 130
CCC(=O)Nc1cccc(NC(=S)NC(=O)c2cccc(C)c2)c1	CHX counter 60.2, HCV inh inconclusive, Shiga toxin inh 113.6
O=C(Nc1ccccc1)c1ccc(Cl)c(S(=O)(=O)Nc2ccccc2)c1	none (no result: CHX counter, HCV inh, Pf growth 48h, Pf growth 96h, Shiga toxin inh)
COc1ccc(C(=O)NNc2ccccc2)cc1	Pf growth 96h inconclusive
CCOC(=O)C1=NNC2C(=O)N(Cc3ccccc3)C(=O)C12 (stereo unspecified)	none
Cc1ccc(C(C(=O)NC2CCCC2)N(C(=O)Cc2cccs2)c2ccc3c(c2)OCCO3)cc1 (stereo unspecified)	HCV inh inconclusive, Pf growth 48h 3.3µM, Pf growth 96h inconclusive
Cc1cc(C)c2cc(C(=O)N3CCN(c4ncccc4C(F)(F)F)CC3)[nH]c2c1	Pf growth 96h inconclusive
CC(=O)c1ccc(N2CCN(S(=O)(=O)c3cc4c(cc3C)NC(=O)CO4)CC2)cc1	Pf growth 48h inconclusive
CC1=C(C(=O)N2CCOCC2)CC(CC(=O)NC(c2ccccc2)c2ccccc2)C(=O)N1CCC1=CCCCC1 (stereo unspecified)	none (no result: CHX counter, HCV inh, Pf growth 48h, Pf growth 96h, Shiga toxin inh)
